Among the test systems are T-47D breast; BT-549 breast; MDA-MB-435 melanoma; SW-620 colon; MCF7 breast; HCT-116 colon; HCC-2998 colon; KM12 colon.
Test in all cases: NCI-60 one-dose screen, 48 h (100 = growth as untreated, 0 = no growth, -100 = all killed)
Holding throughout (conditions): 10 µM unless noted

About 83,000 compounds went through this panel and 20% of them were active in at least one assay; those are over-represented in the sample as a whole.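 The test compound was applied at a single concentration to cells in 96-well plates for 48 hours, and percent growth was recorded.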 A number with no mark means an inactive call. Calls of active or inactive are those of the source. The calls were made as follows: active = growth percent below 10; inactive = the rest.

For the compound `Cc1[nH]c(=S)[nH]c(=O)c1C`, the growth in the assay with T-47D breast was 115%; in the assay on BT-549 breast it was 99.7%; in the assay on MDA-MB-435 melanoma it was 105%; with SW-620 colon, 109%; with MCF7 breast, 101%; in the assay on HCT-116 colon it was 110%. Further, the growth was 103% in the assay on HCC-2998 colon and 108% in the assay with KM12 colon.

Regarding `CC(C)NC(=O)OCc1c(COC(=O)NC(C)C)c(-c2ccc(Cl)cc2)n2c1CCC2`, the growth is 36.3% in the assay with T-47D breast; 27% in the assay with BT-549 breast; 66.7% in the assay on MDA-MB-435 melanoma; 46.6% in the assay with SW-620 colon; 41.2% with MCF7 breast; 49.9% in the assay on HCT-116 colon. Further, the growth in the assay on HCC-2998 colon is 87%; in the assay with KM12 colon, 100%.

As for `S=C(NCc1ccccc1)N1CCC(CCCC2CCN(C(=S)NCc3ccccc3)CC2)CC1`, the growth in the assay on T-47D breast was 71.8%; in the assay with BT-549 breast, 98.2%; in the assay on MDA-MB-435 melanoma, 101%; with SW-620 colon, 108%; in the assay on MCF7 breast it was 82.3%; with HCT-116 colon it was 85.5%. The growth is 123% with HCC-2998 colon and 95.9% with KM12 colon.

With `CC(c1ccccc1)N(C)C` (centres undefined), the growth in the assay on T-47D breast was 112%; in the assay with BT-549 breast, 101%; in the assay with MDA-MB-435 melanoma, 119%; in the assay with SW-620 colon it was 117%; in the assay on MCF7 breast it was 99.5%; with HCT-116 colon, 93.8%. Further, the growth was 113% with HCC-2998 colon and 101% in the assay on KM12 colon.

For the compound `NNC(=O)CCCCl`, the growth is 100% in the assay on T-47D breast; 119% with BT-549 breast; 108% in the assay with MDA-MB-435 melanoma; 105% in the assay on SW-620 colon; 98.4% in the assay on MCF7 breast; 108% in the assay on HCT-116 colon. In addition, the growth with HCC-2998 colon and in the assay with KM12 colon was 102% in each case.

Take `NC(=S)N/N=C/c1ccc(OC(=O)COc2ccccc2)cn1`: the growth was 41.5% in the assay with T-47D breast; 40.9% in the assay with BT-549 breast; 60.2% in the assay on MDA-MB-435 melanoma; 49% in the assay with SW-620 colon; 22.9% with MCF7 breast; 39.3% with HCT-116 colon. Besides, the growth with HCC-2998 colon was 31%; in the assay with KM12 colon, 62.4%.

For `CC(C)OCC(CCl)OC(=O)Nc1ccccc1` (centres undefined), the growth in the assay on T-47D breast was 100%; in the assay with BT-549 breast, 110%; in the assay with MDA-MB-435 melanoma, 107%; in the assay on SW-620 colon it was 112%; in the assay with MCF7 breast, 96.9%; in the assay with HCT-116 colon it was 108%. The growth with HCC-2998 colon is 95.6%; in the assay with KM12 colon, 96.6%.

With `COc1ccc(C2CC(c3ccccc3)=Nc3ccccc3S2)cc1` (centres undefined), the growth with T-47D breast was 84.1%; in the assay on BT-549 breast, 91.6%; with MDA-MB-435 melanoma it was 98.8%; in the assay with SW-620 colon, 98.4%; with MCF7 breast it was 78.7%; with HCT-116 colon it was 88.7%. Further, the growth with HCC-2998 colon was 111%; in the assay with KM12 colon, 87.4%.

Regarding `CCCC(OC(C)=O)c1ccc2c(c1)OCO2` (centres undefined), the growth with T-47D breast is 100%; with BT-549 breast, 110%; in the assay with MDA-MB-435 melanoma it was 106%; in the assay with SW-620 colon, 109%; in the assay on MCF7 breast, 95.8%; in the assay on HCT-116 colon it was 108%. The growth was 98% in the assay with HCC-2998 colon and 106% in the assay with KM12 colon.

Take `OCC1OC(n2ccc3c2ncn2ncnc32)C(O)C1O` (centres undefined): the growth in the assay on T-47D breast was 10.9%; in the assay on BT-549 breast it was 23.3%; in the assay with MDA-MB-435 melanoma, 62.1%; with SW-620 colon, 26.2%; in the assay with MCF7 breast it was 9.97% (active); in the assay with HCT-116 colon, 20.5%. The growth was 29.1% in the assay on HCC-2998 colon and 27.6% in the assay on KM12 colon.

`CCOc1ccc2c(c1)c(C)cc(C)[n+]2CC`: the growth in the assay with T-47D breast is 69.5%; in the assay with BT-549 breast, 33.8%; with MDA-MB-435 melanoma it was 73.9%; in the assay on SW-620 colon, 84%; in the assay on MCF7 breast, 72.3%; in the assay on HCT-116 colon, 54.5%. Besides, the growth with HCC-2998 colon was 82.9%; with KM12 colon, 17.6%.

With `CCOC(=O)c1ccc(Nc2sc(C(=O)c3ccc(Br)cc3)c(N)c2C#N)cc1`, the growth was 28% with T-47D breast; 50.9% in the assay with BT-549 breast; -61.9% (active) in the assay on MDA-MB-435 melanoma; 25.6% in the assay on SW-620 colon; 9% (active) in the assay on MCF7 breast; 26.9% with HCT-116 colon. Moreover, the growth in the assay with HCC-2998 colon was 66.1%; in the assay with KM12 colon it was 21.7%.

As to `Oc1cc2ccccc2c(-c2c(O)c(O)cc3ccccc23)c1O`, the growth is 25.7% in the assay on T-47D breast; 5.13% (active) in the assay with BT-549 breast; 10.5% in the assay with MDA-MB-435 melanoma; 49.4% with SW-620 colon; 12.3% in the assay with MCF7 breast; 29% in the assay with HCT-116 colon. Besides, the growth was 38.6% in the assay with HCC-2998 colon and 52.5% in the assay on KM12 colon.

Take `COc1ccc(NNS(=O)(=O)O)cc1`: the growth with T-47D breast was 88.6%; in the assay with BT-549 breast, 102%; in the assay on MDA-MB-435 melanoma, 102%; in the assay on SW-620 colon, 100%; in the assay on MCF7 breast it was 92.9%; in the assay on HCT-116 colon, 100%. In addition, the growth in the assay on HCC-2998 colon was 110%; in the assay on KM12 colon, 105%.

In the case of `Nc1ccc(F)c(Cl)c1F`, the growth was 102% with T-47D breast; 88.8% with BT-549 breast; 109% with MDA-MB-435 melanoma; 104% in the assay with SW-620 colon; 102% with MCF7 breast; 94.9% with HCT-116 colon. The values for the growth in the assay on HCC-2998 colon and in the assay with KM12 colon were 100% and 108%, respectively.

As for `NNC(=O)c1ccccc1N`, the growth was 103% with T-47D breast; 121% in the assay with BT-549 breast; 114% with MDA-MB-435 melanoma; 103% with SW-620 colon; 101% in the assay on MCF7 breast; 99.3% in the assay with HCT-116 colon. The growth was 112% with HCC-2998 colon and 105% in the assay with KM12 colon.

In the case of `Cc1cc(C)cc(OCC(=O)O)c1`, the growth in the assay on T-47D breast is 96.6%; in the assay with BT-549 breast it was 97.9%; with MDA-MB-435 melanoma it was 104%; in the assay with SW-620 colon it was 109%; in the assay with MCF7 breast, 97.7%; with HCT-116 colon, 96.9%. Further, the values for the growth in the assay on HCC-2998 colon and in the assay with KM12 colon were 102% and 110%, respectively.

Consider `CCCCCCCCCc1ccc(OC(C)=O)cc1`, for which the growth in the assay with T-47D breast is 108%; in the assay on BT-549 breast it was 112%; in the assay on MDA-MB-435 melanoma, 109%; in the assay on SW-620 colon, 102%; in the assay with MCF7 breast, 102%; with HCT-116 colon it was 110%. The results for the growth with HCC-2998 colon and in the assay with KM12 colon were 113% and 106%, respectively.

(Values after PubChem BioAssay (NCI).)
